# Screening results as filed in PubChem.
# Cruzain Triton: qHTS Assay for Promiscuous and Specific Inhibitors of Cruzain (with detergent) | actives 0.43% (n = 200,000) | purified cruzain, Z-FR-AMC fluorescence, 0.01% Triton | Cruzipain (Trypanosoma cruzi), P25779 | AID 1478, 2009 | Potency, µM, most hits filed as inhibitors; also: nearly all actives have a fitted effect of over 40% in size
# Target sequence (P25779 123-467 limits assumed): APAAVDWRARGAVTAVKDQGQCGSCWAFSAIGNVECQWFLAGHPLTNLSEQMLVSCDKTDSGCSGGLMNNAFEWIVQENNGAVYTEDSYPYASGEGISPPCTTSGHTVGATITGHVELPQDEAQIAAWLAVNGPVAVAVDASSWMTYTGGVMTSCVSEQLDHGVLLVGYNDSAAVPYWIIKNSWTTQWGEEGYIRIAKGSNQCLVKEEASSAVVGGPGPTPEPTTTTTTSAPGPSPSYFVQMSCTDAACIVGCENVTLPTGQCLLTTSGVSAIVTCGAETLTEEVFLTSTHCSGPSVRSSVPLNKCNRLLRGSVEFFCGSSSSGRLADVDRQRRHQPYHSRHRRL
#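 Detergent-containing run (0.01% Triton X-100) in acetate buffer pH 5.5 with 5 mM DTT: enzyme at 1.5 nM final, 15 min compound preincubation at room temperature, then 2 uM Z-FR-AMC substrate. Activity taken as 60 s fluorescence increase at 360/450 nm.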
# Cruzain inh noDet: qHTS Assay for Promiscuous and Specific Inhibitors of Cruzain (without detergent); Cruzipain (Trypanosoma cruzi), P25779; purified cruzain, Z-FR-AMC fluorescence, no detergent; Potency, µM, usual class: inhibitors; actives 2.3% (n = 200,000); AID 1476, 2009; also: nearly all actives have a fitted effect of over 40% in size
#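 Detergent-free condition (0.00005% Triton X-100) in acetate buffer pH 5.5 with DTT. 1.5 nM enzyme and compound were pre-mixed 15 min, then 2 uM Z-FR-AMC substrate added; reaction progress from fluorescence change between first and third reads (60 s).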
# Hits are given with their value; . = inactive; ? = inconclusive; ! = not confirmed by another sample. An excerpt weighted towards active compounds, which were near 2.5% of everything screened. Calls follow the shape of the dose curve; as a rule, active = well fitted curve in the direction sought with a large enough effect; inconclusive = small, poorly fitted or top-dose-only effect, or another doubt; inactive = no such curve, though single readings can be large; an effect the other way counts as inactive or inconclusive.
SMILES,Cruzain Triton,Cruzain inh noDet
COc1cc2oc(=O)cc(-c3ccc(-c4ccc(C#N)cc4)cc3)c2c(OC)c1OC,.,35µM
CCOc1ccc2nc(N3CCCC(C(=O)Nc4ccc(OC)c(Cl)c4)C3)sc2c1 (configuration not stated),.,.
CCc1ccc(NC(=O)N2CCOc3ccc(Cl)cc32)cc1,.,.
CC(C)c1ccc(NC(=O)CSc2ncccc2C(=O)Oc2cccc([N+](=O)[O-])c2)cc1,.,16µM
Cc1ccc(C)c(NS(=O)(=O)c2ccc3c(c2)Cc2cc(S(=O)(=O)Nc4cc(C)ccc4C)ccc2-3)c1,.,7.94µM
CCOC(=O)c1ccc(-c2c(C)cc3oc(=O)cc(-c4ccccc4)c3c2C)cc1,.,4.5µM
O=C(O)c1ccncc1.O=C(O)c1ccncc1.[NH2-].[NH2-].[Pt],.,.
O=C(Nc1ccc(Cl)cc1)Nc1ccc2c(c1)N1CCN=C1S2,?,32µM
O=C(Nc1ccc(-c2nc3ccccc3o2)c(O)c1)c1ccccc1,.,.
COc1ccc(C)cc1NC(=O)CSc1nnc(-c2ccc(C)cc2)o1,.,.
COc1ccc(Br)cc1C1CC(=O)N2CN(Cc3ccccc3)CSC2=C1C#N (configuration not stated),?,32µM
COc1ccc(CCNC(=O)c2ccc3nc(-c4ccco4)c(-c4ccco4)nc3c2)cc1OC,14µM,.
O=c1[nH]cc(CS(=O)(=O)Cc2c[nH]c(=O)[nH]c2=O)c(=O)[nH]1,.,.
CN(C)c1ccc(CNC(=O)c2ccccc2NC(=O)c2nsc3ccccc23)cc1,.,.
COc1ccccc1CNC(=O)CSC1=Nc2ccccc2N=C(c2ccc(F)cc2)C1,.,.
C(=C\c1ccccc1)/C=N/Nc1nc2ccccc2s1,.,?
O[C@@H](c1cc(-c2ccccc2)nc2c1ccc1ccccc12)C1CCCCN1 (some centres not stated),.,.
CCn1c(CCNC(=O)c2ccc(F)cc2)nc2ccccc21,22µM,2.5µM
O=C(Oc1ccc(N(Cc2cccs2)C2=NS(=O)(=O)c3ccccc32)cc1)c1ccc(Cl)cc1,.,32µM
CCOc1ccc2c(c1)c1nnc(SCC(=O)N3CCCCC3C)nc1n2C (configuration not stated),.,?
CS(=O)(=O)N1CCN(c2nc(-c3ccc(F)cc3)cs2)CC1,.,.
CN(C)CCC(C#N)(c1ccccc1)c1ccccc1,.,.
Cc1ccc(C(C)(C)C)c(OCC(=O)NCCc2nc3ccccc3[nH]2)c1,.,.
CC(=O)Nc1ccc(C(=O)OCC(=O)c2ccc(C)c([N+](=O)[O-])c2)cc1,.,.
COc1ccc(-c2nc(-c3cccc(C)c3)[nH]c(=O)c2C#N)cc1,.,10µM
SMILES,Cruzain Triton,Cruzain inh noDet
Cc1cccc(N2C(=O)c3cccc4c(N5CCCCC5)c([N+](=O)[O-])cc(c34)C2=O)c1C,.,?
C[N+](C)(C)C(C1=CCCC1=O)c1ccccc1 (configuration not stated),.,.
O=C(Oc1ccc(N(Cc2cccs2)C2=NS(=O)(=O)c3ccccc32)cc1)c1ccccc1,.,?
C(=N\Nc1nc2ccccc2s1)/c1ccc2c(c1)OCO2,.,.
O=c1c(-c2cccs2)nc2cnc(N3CCNCC3)nc2n1CCc1ccccc1,.,.
COC(=O)c1oc2ccc(Cl)cc2c1NC(C)=O,.,.
CC1CCc2nn(CC(=O)Nc3ccccc3Cl)cc2C1 (configuration not stated),.,.
COc1cc2cc(C(N)=O)c(N)nc2cc1OC,28µM,16µM
CCCC(=O)OCCNc1cc(SCc2ccco2)c2nonc2c1[N+](=O)[O-],25µM,.
COc1ccc(N2CCN(c3oc(/C=C/c4cc(OC)c(OC)c(OC)c4)nc3C#N)CC2)cc1,.,?
Cc1ccccc1CNC(=O)C1CCCN(c2nnc(-n3c(C)ccc3C)s2)C1 (configuration not stated),.,.
CSc1ncnc2c1ncn2CC(=O)[C@H]1CC[C@H]2[C@H]3CCC4=CC(=O)CC[C@@]4(C)[C@@H]3CC[C@@]12C,.,.
COc1ccc2c(c1)c(CC(=O)Nc1cc(C)ccc1C)c(C)n2C(=O)c1ccc(Cl)cc1,.,12.6µM
COc1ccc(CCNC(=O)CCS(=O)(=O)c2cc(Br)cc3c2N(C(C)=O)CC3)cc1OC,.,.
NC(Cc1cc(I)c(Oc2ccc(O)c(I)c2)c(I)c1)C(=O)O (configuration not stated),.,.
Cc1ccccc1C(=O)Nc1ccc(C(=O)OCc2cc(=O)n3c4c(sc3n2)CCCC4)cc1,.,.
Cc1cccc(NC(=O)c2ccc(-n3c(C)nnc3C)cc2)c1,.,.
COc1ccc(C(=O)NNC(=S)NC(=O)c2cc(-c3ccccc3)nc3ccccc23)cc1,.,?
Cn1c(=O)c2[nH]c(CS(=O)(=O)Cc3nc4c([nH]3)c(=O)n(C)c(=O)n4C)nc2n(C)c1=O,.,.
CN(C)c1ccc(N=Cc2nc(-c3ccccc3)oc2OC(=O)c2cccc(Br)c2)cc1,.,25µM
Cc1ccc(C)c(NC(=O)C(Sc2nc3ccccc3c(=O)n2CC(C)C)c2ccccc2)c1 (configuration not stated),.,20µM
O=C(Nc1ccc(N2CCN(C(=O)c3ccccc3)CC2)cc1)c1ccc(Br)o1,.,?
O=C(Oc1ccc2ccccc2c1)c1cncc(Br)c1,.,?
Cn1c(=O)n(CC(=O)O)c(=O)c2c1nc1n2CCCN1c1ccc(Cl)cc1,.,.
CN(C(=O)CSc1nnc(COc2ccccc2)o1)c1ccccc1,.,.
SMILES,Cruzain Triton,Cruzain inh noDet
Cc1ccccc1NC(=O)Cn1c(=O)n(Cc2ccco2)c(=O)c2cccnc21,.,.
CCC(C)NC(=O)C1CCN(C(=O)c2cc3sccc3n2Cc2ccc(Cl)cc2)CC1 (configuration not stated),.,.
COc1cc(OC)cc(-c2nc3ccccc3c(=O)n2OC(=O)c2ccc(Br)cc2)c1,.,25.1µM
CCC(C)NC(=O)c1ccc2nc(Cc3ccccc3)oc2c1 (configuration not stated),.,.
CCCCOC(=O)c1ccc(-c2ccc(/C=N/NC(=S)NCC)o2)cc1,.,25µM
O=C(Cn1c(C(=O)N2CCc3ccccc3C2)cc2sccc21)c1ccccc1,.,25µM
Cc1ccc(S(=O)(=O)Nc2nc3ccccc3nc2NCc2ccco2)cc1,.,?
C/C(=N/NS(=O)(=O)c1ccc(Cl)cc1)c1cccc(NC(=O)c2ccc(Cl)cc2Cl)c1,.,25µM
N=C1CCC[C@@H]1C(=S)SCCC(N)=O,.,.
CCc1ccc(NC(=O)CSc2nc3n[nH]c(C)c3c(=N)n2-c2cccc(OC)c2)cc1,.,13µM
OCCN1CCN(C(=S)c2ccc(Cl)c(Cl)c2)CC1,.,25µM
N[C@@H](Cc1cc(I)c(Oc2ccc(O)c(I)c2)c(I)c1)C(=O)O,?,12.6µM!
CCCCCC(=O)Nc1nc(C)c(-c2csc(Nc3cc(Cl)ccc3OC)n2)s1,.,3.2µM
COc1ccccc1CNC(=O)C1CCN(C2=NS(=O)(=O)C(c3ccc(C)c(C)c3)=C2C)CC1,.,.
CCc1ccc(CNC(=O)c2cnc3sc(N(CC)CC)nn3c2=O)cc1,.,?
